In all, about 5,500 compounds went through this assay and about 2,000 (36%) were called active. Roughly 18% stayed inconclusive and do not appear here. No stated cut-off is given here; in the data, active means normalized growth mostly below about 0.91 (no sharp cut-off); inconclusive means no clear call, values can overlap the other calls; inactive means mostly above about 0.92. The list shows a part of the results.
Assay: chemical genetic growth profiling, strain panel (AID 1159580);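 further: tested at 20 µM; growth read once vehicle control cultures reached saturation at 30 °C; 1 = growth at the plate median or of vehicle wells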
Conditions: S. cerevisiae deletion strains, growth OD

Measured: normalized growth

C[C@@H]1OC(O[C@H]2[C@H](OC(=O)[C@]34CCC(C)(C)CC3C3=CCC5[C@@]6(C)CC[C@H](OC7O[C@@H](C)[C@H](O[C@@H]8OC[C@@H](O)[C@H](O)[C@H]8O)[C@@H](O)[C@H]7O)C(C)(C)C6CC[C@@]5(C)[C@]3(C)CC4O)OC[C@H](O)[C@H]2O)[C@H](O)[C@H](O)[C@H]1O[C@@H]1O[C@H](CO)[C@@H](O)[C@H](O)[C@H]1O (some centres not stated)
active: locus YDL035C, strain GPR1, stronger effect = lower value 0.785 | locus YDL134C, strain PPH21, stronger effect = lower value 0.883 | locus YDL192W, strain arf1, stronger effect = lower value 0.825 | locus YDR162C, strain NBP2, stronger effect = lower value 0.0581 | locus YDR388W, stronger effect = lower value 0.918 | locus YER155C, strain BEM2, stronger effect = lower value 1.12 [resistant] | locus YER167W, strain BCK2, stronger effect = lower value 0.895 | locus YHR030C, strain SLT2, stronger effect = lower value 0.323 | locus YJL095W, strain BCK1, stronger effect = lower value 0.33 | locus YKL009W, strain mrt4, stronger effect = lower value 0.876 | locus YKL085W, strain MDH1 (second series), stronger effect = lower value 0.904 | locus YKL085W, strain MDH1, stronger effect = lower value 0.904 | locus YKR001C, strain vps1, stronger effect = lower value 0.721 | locus YLR371W, strain rom2, stronger effect = lower value 0.714 | locus YLR418C, strain cdc73, stronger effect = lower value 0.745 | locus YML032C, strain rad52, stronger effect = lower value 0.824 | locus YMR223W, strain ubp8, stronger effect = lower value 0.895 | locus YMR307W, strain GAS1, stronger effect = lower value 0.212 | locus YNL250W, strain rad50, stronger effect = lower value 0.891 | locus YNL298W, strain CLA4, stronger effect = lower value 0.838 | locus YNR052C, strain pop2, stronger effect = lower value 0.815 | locus YOL012C, strain htz1 2.15 [resistant] | locus YOR061W, strain CKA2, stronger effect = lower value 0.59 | locus YOR184W, strain ser1, stronger effect = lower value 0.79 | locus YPR167C, strain met16, stronger effect = lower value 0.861
inactive: locus YBR021W, strain FUR4, stronger effect = lower value 0.963 | locus YBR229C, strain ROT2, stronger effect = lower value 0.967 | locus YCL029C, strain bik1, stronger effect = lower value 1.01 | locus YDL074C, strain BRE1, stronger effect = lower value 0.885 | locus YDL101C, strain DUN1, stronger effect = lower value 0.984 | locus YDL185W, strain tfp1, stronger effect = lower value 0.974 | locus YDR101C, strain arx1, stronger effect = lower value 0.985 | locus YDR318W, strain mcm21, stronger effect = lower value 0.917 | locus YDR502C, strain sam2, stronger effect = lower value 0.936 | locus YEL061C, strain CIN8, stronger effect = lower value 0.95 | locus YER110C, stronger effect = lower value 0.996 | locus YGL078C, strain dbp3, stronger effect = lower value 0.929 | locus YGL086W, strain mad1, stronger effect = lower value 0.977 | locus YGL248W, strain PDE1, stronger effect = lower value 0.993 | locus YGR135W, strain pre9, stronger effect = lower value 0.978 | locus YGR252W, strain gcn5, stronger effect = lower value 0.934 | locus YHR079C, strain IRE1 (second series), stronger effect = lower value 0.975 | locus YHR094C, strain hxt1, stronger effect = lower value 0.982 | locus YHR129C, strain ARP1, stronger effect = lower value 0.923 | locus YHR200W, strain rpn10, stronger effect = lower value 0.974 | locus YIL066C, strain RNR3, stronger effect = lower value 0.912 | locus YIL073C, strain SPO22, stronger effect = lower value 0.936 | locus YIL125W, strain kgd1, stronger effect = lower value 0.958 | locus YIR030C, strain dcg1, stronger effect = lower value 0.969 | locus YJL134W, strain LCB3, stronger effect = lower value 1.04 | locus YJL168C, strain set2, stronger effect = lower value 1.01 | locus YJL187C, strain SWE1 (second series), stronger effect = lower value 0.925 | locus YJR043C, strain POL32, stronger effect = lower value 0.858 | locus YJR075W, strain HOC1, stronger effect = lower value 0.957 | locus YKL068W, stronger effect = lower value 0.949 | locus YLR039C, strain RIC1, stronger effect = lower value 0.842 | locus YLR058C, strain SHM2, stronger effect = lower value 0.972 | locus YLR102C, strain apc9, stronger effect = lower value 0.982 | locus YLR262C, strain YPT6, stronger effect = lower value 0.709 | locus YLR268W, strain sec22, stronger effect = lower value 0.966 | locus YLR330W, strain CHS5, stronger effect = lower value 0.993 | locus YLR342W, strain FKS1 (second series), stronger effect = lower value 0.927 | locus YML016C, strain PPZ1, stronger effect = lower value 1 | locus YML124C, strain tub3, stronger effect = lower value 0.993 | locus YMR078C, strain ctf18, stronger effect = lower value 0.987 | locus YNL067W, strain RPL9B, stronger effect = lower value 0.983 | locus YNL128W, strain TEP1, stronger effect = lower value 0.887 | locus YNL153C, strain GIM3, stronger effect = lower value 0.958 | locus YNL233W, strain BNI4, stronger effect = lower value 0.997 | locus YNL271C, strain bni1, stronger effect = lower value 1 | locus YNL307C, strain MCK1, stronger effect = lower value 0.991 | locus YOL147C, strain pex11, stronger effect = lower value 0.986 | locus YOR069W, strain VPS5, stronger effect = lower value 1.01 | locus YOR136W, strain idh2, stronger effect = lower value 0.951 | locus YOR144C, strain elg1, stronger effect = lower value 0.982 | locus YOR316C, strain cot1, stronger effect = lower value 0.984 | locus YPL055C, strain LGE1, stronger effect = lower value 0.841 | locus YPL241C, strain CIN2, stronger effect = lower value 0.989 | locus YPR119W, strain clb2, stronger effect = lower value 0.988 | locus YPR141C, strain kar3, stronger effect = lower value 0.981 | locus YPR163C, strain tif3, stronger effect = lower value 0.935 | strain wtn01, stronger effect = lower value 0.955

From PubChem BioAssay AID1159580 (chemical genetic matrix, 2015)
